# High-throughput results (PubChem)
# The list is not random: actives were taken first. Their share in the collection is about 3.2%.
# 12-hLO inh: inhibitors of human 12-lipoxygenase (ALOX12). AID 1452. Potency, µM (titrated, usually from 57.1 µM), for the others: at the top dose activity change, negative = inhibition, actives largely listed as inhibitors. purified 12-hLO, xylenol orange hydroperoxide absorbance. 150,000 tested, 0.12% active. P18054; also: potency is read from the fitted curve at half-maximal effect; nearly all actives have a fitted effect of over 55% in size
# Target sequence (P18054 whole entry, looked up): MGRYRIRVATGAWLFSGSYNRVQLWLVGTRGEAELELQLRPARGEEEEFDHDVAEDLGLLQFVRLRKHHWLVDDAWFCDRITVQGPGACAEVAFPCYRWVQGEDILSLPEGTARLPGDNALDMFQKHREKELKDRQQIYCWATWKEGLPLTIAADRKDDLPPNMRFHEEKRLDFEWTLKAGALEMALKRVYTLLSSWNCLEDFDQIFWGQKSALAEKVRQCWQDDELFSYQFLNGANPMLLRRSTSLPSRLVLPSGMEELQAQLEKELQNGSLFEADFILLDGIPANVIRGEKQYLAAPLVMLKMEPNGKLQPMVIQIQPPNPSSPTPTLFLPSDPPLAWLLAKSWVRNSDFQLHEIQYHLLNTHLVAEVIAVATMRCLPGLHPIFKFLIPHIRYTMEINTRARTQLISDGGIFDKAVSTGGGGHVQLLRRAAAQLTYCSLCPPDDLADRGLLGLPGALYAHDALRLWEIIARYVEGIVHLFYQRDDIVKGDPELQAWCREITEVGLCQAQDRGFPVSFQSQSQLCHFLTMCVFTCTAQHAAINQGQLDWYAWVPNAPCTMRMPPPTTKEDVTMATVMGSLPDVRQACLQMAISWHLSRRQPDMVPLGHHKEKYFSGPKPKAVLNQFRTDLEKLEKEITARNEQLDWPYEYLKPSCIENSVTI
#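 150 nM 12hLO, 25 mM Hepes pH 7.0 + 0.01% Triton X-100; cpd preinc 15 min RT; 40 uM arachidonic acid, 30 min RT; Fe-XO 30 min; A573/A405 ratio as read-out.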
# PNC assembly inh: perinucleolar compartment assembly inhibition | PC3M PTB-GFP, PNC prevalence imaging, 16 h; hits give low values | activity change (PNC), negative = inhibition, % at 10 µM | 140,000 tested, 3.1% active;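 active = readout at or below -70, meaning at least 70% loss of cells showing the perinucleolar compartment, a nuclear body marking cancer cells; inconclusive = readout between -30 and a set limit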;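 also: plate controls were DMSO wells for no effect and camptothecin positive control wells for full effect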
#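 PC3M cells stably expressing PTB-GFP, 750–1000 cells/well, treated 16 h at 37 °C with compound (23 nl of library stock), in duplicate. After paraformaldehyde fixation and Hoechst stain, imaged at 20x; PNC prevalence scored by image analysis.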
# ALOX15B inhib: 15-hLO-2 (ALOX15B) enzyme inhibition; O15296; purified 15hLO-2, xylenol orange hydroperoxide absorbance; Potency, µM (highest dose often 57.1 µM), for the others: top-dose activity change, negative = inhibition, hits mostly inhibitors; 110,000 tested, 0.56% active; also: potency is read from the fitted curve at half-maximal effect; nearly all actives have a fitted effect of over 60% in size
#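 Enzyme 50 nM, AA 45 uM, 25 mM Hepes pH 7.5 + 0.01% Triton X-100; cpd preinc 15 min RT, rxn 90 min RT; stop/detect with 200 uM XO + 300 uM Fe(II) in 50 mM H2SO4, 30 min; A573/A405.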
# Numbers without * were called inactive; ? = inconclusive; . = no result shown; [ ] = another dose, or the depositor's remark. Unless noted, calls follow the shape of the dose curve; as a rule, active = well fitted curve in the direction sought with a large enough effect; inconclusive = small, poorly fitted or top-dose-only effect, or another doubt; inactive = no such curve, though single readings can be large; an effect the other way counts as inactive or inconclusive. Unless noted, % is scaled to controls: 0 for no effect and ±100 for the full control effect.
SMILES,12-hLO inh,PNC assembly inh,ALOX15B inhib
COc1ccc(S(=O)(=O)N2c3cc(Cl)ccc3Oc3nc4ccccc4nc32)cc1,1%,-100*,.
Cc1ccc(C)c(Oc2coc3cc(OCC(=O)Nc4ccccc4C(C)C)ccc3c2=O)c1,-1%,1,.
c1csc(CNc2ccnc(-c3ccc4c(c3)OCO4)n2)c1,.,.,22%
COc1ccc(OC)c(C2CC(=O)N3CN(c4ccccc4F)CSC3=C2C#N)c1 (stereo unspecified),32µM*,7,32µM*
COCC(=O)N1CCC2(CCCN(C(=O)Nc3cccc(F)c3)C2)CC1,-1%,.,2%
Cc1cc(C)c2[nH]c(=O)c(CN(Cc3cccs3)C(=S)NCC3CCCO3)cc2c1 (stereo unspecified),0%,57,.
COc1ccc(C(=O)NNC(=O)c2ccccc2[N+](=O)[O-])cc1Br,2%,3,.
CCn1c(-c2ccccc2Cl)nn(CC(=O)Nc2ccccc2C)c1=S,-1%,-25,4%
CC(=O)c1cccc(NC(=O)Cc2coc3cc4c(cc23)CCC4)c1,-2%,38,.
O=c1cnc2cnc(Oc3cccc(Cl)c3)nc2n1Cc1ccc(F)cc1,-10%,.,-15%
Cc1nn(CCc2nn[nH]n2)c2nc(C(F)(F)F)cc(C(F)(F)F)c12,1%,-84*,-1%
COc1ccc(-n2c(=O)c(C)nc3cnc(N(C)C)nc32)cc1,4%,.,-2%
CC(C)c1nn2c(=O)cc(O)nc2s1,0%,39,.
COC(=O)Sc1nc(N2CCOCC2)c2c(c1C#N)CC(C)(C)OC2,-6%,-116*,-11%
COc1ccc(OC2C(=O)N(Cc3ccc4c(c3)OCO4)C2c2sccc2C)cc1 (stereo unspecified),0%,?,20%
c1cncc(C(c2nnnn2C2CCCC2)N2CCCC2)c1 (stereo unspecified),-1%,?,0%
CCOC(=O)Cn1c(=O)oc2cc(S(=O)(=O)NCCc3ccc(OCC)c(OCC)c3)ccc21,-5%,11,-3%
COC(=O)CSc1nnc(CNC(=O)c2ccccc2OC)n1C,-2%,-88*,10%
CN(C)CCCNC(=O)c1ccc(Cc2nc3ccccc3[nH]2)cc1,-1%,.,.
CC1(CCc2ccccc2)NC(=O)N(Cc2nnc(-c3ccccc3Br)o2)C1=O (stereo unspecified),0%,-22,-5%
Nc1nc(N)c2[nH]cnc2n1 (tested in a mixture with another compound),0%[11.4 µM],.,-5%[11.4 µM]
O=c1cnc2cnc(Nc3ccccc3)nc2n1C[C@H]1CCCO1,1%,.,-13%
CCC(=O)Nc1cccc2c1C(=O)N(C)C2=O,-4%,-111*,.
O=c1[nH]c2cc(Cl)c(Cl)cc2[nH]c1=O,-1%,.,-6%
S=C1NNC2(NN1)C1CC3CC(C1)CC2C3,-11%,-100*,.
SMILES,12-hLO inh,PNC assembly inh,ALOX15B inhib
Fc1ccc(-c2cc(C(F)(F)F)nc(NCc3cccs3)n2)cc1,-6%,-113*,.
COc1cccc(-c2cc(C(=O)N3CCN(C(c4ccccc4)c4ccccc4)CC3)no2)c1,0%,?,22%
Cc1ccc(C(=O)NNC(=O)CSc2nnc(-c3ccccc3)n2Cc2ccccc2)cc1,-3%,26,.
Cc1nn(CC(C)C)c(=S)[nH]c1=O,-6%,-83*,-2%
CC(=O)c1cccc(-n2nnnc2SCC(=O)Nc2ccccc2N2CCCCC2)c1,-3%,-106*,0%
Cc1c(C(=O)Nc2ccc3c4c(cccc24)CC3)cccc1[N+](=O)[O-],7%,30,.
COc1ccc(C(=O)N2CCC3(CCCN(C(=O)Nc4cccc(C#N)c4)C3)CC2)cc1,-4%,.,10%
CC(C)C1Oc2ccccc2N(CC(=O)N(Cc2ccccn2)C2CC2)C1=O (stereo unspecified),3%,-100*,.
Brc1ccccc1-c1nnc(-c2cccnc2)o1,-2%,-81*,-1%
O=C(N/N=C\c1cccc(OC(=O)c2ccco2)c1)c1ccc2c(c1)OCO2,-4%,?,.
CCCCOc1c(Br)cc(/C=N/O)cc1OCC,-9%,9,.
CCCOc1cccc(C(=O)Nc2cccnc2)c1,1%,?,5%
COC(=O)[C@H](Cc1ccccc1)NC(=O)O[C@H]1C(=O)c2ccc(OC)cc2O[C@@H]1c1ccc2c(c1)OCO2,1%,6,.
O=C(N/N=C/c1cccs1)c1cc(C2CC2)nc2ccccc12,-3%,-18,.
Cc1ccc(S(=O)(=O)NNc2ccccc2)cc1,16µM*,-16,?
CCCn1c(O)c(N=Nc2ccc3ccccc3n2)c2ccccc21,-1%,-115*,.
O=c1c(-c2ccc(Cl)cc2)nc2cnc(N3CCOCC3)nc2n1C1CC1,-1%,.,-2%
CCC1SC(N)=NC1=O (stereo unspecified),1%,-90*,1%
Cc1ccc(S(=O)(=O)N2CCCCC2)cc1C(=O)Nc1ncn[nH]1,0%,20,6%
Cc1cc(=O)n2nc(N3CCCC(C(=O)NC(C)c4ccccc4)C3)sc2n1 (stereo unspecified),7%,26,-7%
COc1ccccc1COCC(O)CN(Cc1ccco1)Cc1ccccc1O (stereo unspecified),-13%,-116*,.
Cn1c(C(=O)N2CCN(C(=O)c3ccco3)CC2)cc2c(=O)n(C)c3ccccc3c21,-3%,-8,-5%
CCCn1c(SCC(N)=O)nnc1-c1ccco1,-3%,9,-4%
CCOC(=O)c1c(C)sc(Sc2ccc(Cl)cc2[N+](=O)[O-])c1OC,2%,?,4%
Cc1ccc(NC(=O)C(=O)NCc2ccc(/C=C(/C#N)C(=O)NCc3cccnc3)o2)cc1C,0%,15,.
SMILES,12-hLO inh,PNC assembly inh,ALOX15B inhib
O=C(O)[C@H]1[C@H]2C[C@H]3c4[nH]c5ccccc5c4CCN3C[C@@H]2CC[C@@H]1O,0%,.,14%
COC(=O)Nc1ccc(OCc2ccccc2)cc1,0%,35,1%
CC(=O)Nc1cccc(OCC(=O)NS(=O)(=O)c2ccc(C)cc2)c1,1%,17,-4%
CCNC(=O)CCSc1nnc(-c2ccco2)o1,0%,0,.
CCOC(=O)C1=C(C)N=C2SC(C)C(=O)N2C1c1ccc(OC(C)=O)c(OC)c1 (stereo unspecified),-5%,-100*,.
CSc1ccccc1C(=O)Nc1cccc(N(C)S(C)(=O)=O)c1,-4%,?,-2%
COc1ccc(OC)c(C2CC(=O)N3CN(c4cccc(Cl)c4)CSC3=C2C#N)c1 (stereo unspecified),?,13,?
COc1ccc(C(=O)NC(Nc2ccccc2)C(Cl)(Cl)Cl)cc1 (stereo unspecified),-1%,106,-24%
